Screens from PubChem.
Sampled rows, rich in hits. Any-hit rate of the full collection: about 9.4%.
Pf growth 48h: inhibits P. falciparum growth in the first generation, 48 h; P. falciparum luciferase growth in erythrocytes, 48 h; Potency, µM (doses to about 28.7 µM), for inactives: at the top dose activity change, negative = inhibition, most hits filed as inhibitors; actives 5.9% (n = 310,000); also: % is scaled to controls: 0 for no effect and ±100 for the full control effect
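Firefly luciferase activity from engineered P. falciparum reports growth; inhibitors lower the luminescent signal. Cultures contained 2% hematocrit erythrocytes at 0.1% final parasitemia.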
SARS PLP yeast: blocks SARS-CoV papain-like protease in a yeast assay. S. cerevisiae expressing SARS-CoV PLpro, growth rescue. Potency, µM (top dose mostly 32.9 µM), inactives show at the top dose activity, positive = growth rescue, actives largely listed as activators. actives 0.19% (n = 330,000). AID 485353; calls by dose curve; also: 0% is about no effect; nearly all actives have a fitted effect of over 55% in size
AMA1-RON2 inh: AMA1-RON2 (P. falciparum) interaction inhibition; AlphaScreen AMA1-biotinylated RON2 peptide binding; Potency, µM (highest dose often 58.2 µM), inactives show at the highest dose activity change, negative = inhibition, usual class: inhibitors; actives 0.2% (n = 360,000);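 also: 0% = vehicle wells and -100% = peptide control; nearly all actives have a fitted effect of over 45% in size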
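AMA1 (3D7) with his tag at 25 nM final met compounds first, then biotinylated RON2 peptide at 25 nM; detection used donor plus acceptor beads, 10 µg/mL apiece, read by AlphaScreen after 30 min at room temperature.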
Pf growth 96h: P. falciparum growth inhibition at 96 hours. actives 6.9% (n = 320,000). P. falciparum luciferase reporter growth, 96 h. AID 504834. Potency, µM (doses to about 28.7 µM), for inactives: top-dose activity change, negative = inhibition, usual class: inhibitors; also: % is scaled to controls: 0 for no effect and ±100 for the full control effect
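P. falciparum expressing integrated firefly luciferase grown in erythrocytes (2% hematocrit, 0.05% parasitemia final) with compounds for 96 hours at 37 C, 5% CO2. Growth inhibition read as loss of luminescence after adding luciferase detection reagent.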
Numbers without * were called inactive; ? = inconclusive; . = not tested or not shown; [ ] = dose if it differs, or a comment. Unless noted, calls follow the shape of the dose curve; as a rule, active = well fitted curve in the direction sought with a large enough effect; inconclusive = small, poorly fitted or top-dose-only effect, or another doubt; inactive = no such curve, though single readings can be large; an effect the other way counts as inactive or inconclusive. Potency is read from the fitted curve at half-maximal effect.

SMILES	Pf growth 48h	SARS PLP yeast	AMA1-RON2 inh	Pf growth 96h
COCc1nnc(NS(=O)(=O)c2ccccc2)s1	4%	3%	4%	1µM*
CCCn1c(C(C)Nc2nc(-c3ccc(C)cc3)cs2)nc2ccccc21 (stereo not drawn)	?	6%	32%	9.3µM*
O=C(CSc1nc2ccccc2c(=O)[nH]1)NCc1ccc(Cl)cc1	.	-6%	-2%	11%
CC(C)(O)C#Cc1ccc(CN2CCN(Cc3ccsc3)C(CCO)C2)s1 (stereo not drawn)	-4%	0%	22%	8.3µM*
Cc1ccc(OCc2cc(C(=O)N3CCN(C4CCCCC4)CC3)no2)cc1C	?	-3%	-12%	37%
Cc1nnc(SCC(=O)Nc2ccc(F)cc2)n(N)c1=O	1%	1%	11%	?
O=C1CSC(=S)N1c1cccnc1	.	5%	15%	13µM*
Cc1ccc2[nH]c(C)c(CC(=O)O)c2c1	?	-10%	-5%	.
CC(=O)Nc1ccc(-c2csc(NC(=O)C3CCN(S(=O)(=O)c4cccs4)CC3)n2)cc1	2.1µM*	8%	?	?
O=C(NCCCN1CCOCC1)c1cc2c([nH]c3ccccc32)c(-c2cccc(Br)c2)n1	2.3µM*	-8%	-28%	3.3µM*
Cc1cccc(C)c1NC(=S)N/N=C/c1ccc(OCCC(C)C)cc1	.	?	0%	3.3µM*
O=C(c1cccs1)N1CCCC(N2CCN(c3cccc(C(F)(F)F)c3)CC2)C1 (stereo not drawn)	?	1%	-15%	-13%
Cc1ccc2nc(NNC(=O)c3ccc4c(c3)OCCO4)sc2c1	16%	?	101%	0%
CCCn1cc(SCC(=O)NC2CCCC2)c2ccccc21	9.3µM*	.	-10%	?
O=C(O)/C(=C\c1cccs1)c1ccc(F)cc1	-39%	0%	-5%	13%
CCc1nnc(NC(=O)[C@@H](NC(=O)c2cccc(S(=O)(=O)N(CC)CC)c2)C(C)C)s1	1.7µM*	16%	2%	.
Cc1ccc(S(=O)(=O)Nc2ccc(Nc3ccccc3)cc2)cc1	-34%	-24%	-13%	?
COC(=O)c1c(NC(=O)CSc2nnc(Cn3nnc4ccccc43)n2C)sc(C)c1C	-23%	-1%	0%	7.4µM*
Cc1ccc(S(=O)(=O)N2CCOC23CCN(S(=O)(=O)c2c(C)cc(C)cc2C)CC3)cc1	?	3%	20%	4.7µM*
COc1cc(CNCCN2CCOCC2)ccc1OCc1ccc(Cl)cc1Cl	9.3µM*	-24%	-10%	2.3µM*
CCOc1ccc(OCC)c(NC(=O)CN2CCN(CC(=O)NC(C)C)CC2)c1	-53%	0%	-12%	13µM*
CC(C)CN(Cc1cc(=O)oc2cc(-c3ccccc3)c(O)cc12)CC(C)C	0.33µM*	-2%	19%	?
CC1ON=C(c2cccc3ccccc23)N(C)C1=O (stereo not drawn)	.	.	-4%	.
COC(=O)N/N=C1/C/C(=N\NC(=O)OC)c2ccccc21	?	-1%	8%	?
O=[N+]([O-])c1ccc(C[n+]2cccc3c4ccccc4ccc32)cc1	14%	-2%	-23%	17%
SMILES	Pf growth 48h	SARS PLP yeast	AMA1-RON2 inh	Pf growth 96h
O=C(c1ccc(C(F)(F)F)cc1)N1CCC(=O)N(C(COCc2ccc(C(F)(F)F)cc2)Cc2ccccc2)CC1 (stereo not drawn)	?	-13%	1%	9.3µM*
CCOC(=O)c1cc(-c2ccccc2)n(CCC(=O)NC(C)CC)c1C (stereo not drawn)	?	-17%	-2%	4.1µM*
CC(=O)C12OC(C)(C)OC1CC1C3CCC4=CC(=O)C=CC4(C)C3(F)C(O)CC12C (stereo not drawn)	.	.	4%	.
CNC(=S)N/N=C/c1cn(Cc2ccc(F)cc2)c2ccccc12	?	16%	9%[2.32 µM]	?
CC1CN(S(=O)(=O)c2cccc(C(=O)OCc3cc(=O)oc4cc(O)ccc34)c2)CC(C)O1 (stereo not drawn)	?	-2%	-29%	-17%
CC1(C)NC(=O)N(CCOCCOc2cccc(Oc3ccccc3)c2)C1=O	0%	5%	8%	.
O=C(COc1ccc2ccccc2c1CN1CCOCC1)N1CCc2ccccc21	.	5%	10%	10µM*
CNc1nnc(Sc2ncccc2[N+](=O)[O-])s1	9.3µM*	0%	1%	?
COc1ccc(NC(=O)Nc2ccccc2F)cc1	.	-2%	6%	324%
CCCCN(CCCC)C1=Nc2ccccc2N/C1=C(/C#N)C(=O)OCC	-34%	1%	0%	?
CCc1ccccc1NC1c2ccccc2C(=O)N1c1cc(C)ccn1 (stereo not drawn)	13µM*	-4%	-10%	50%
CCOC(=O)C(C(=O)Nc1ccccn1)C1CCCCC1 (stereo not drawn)	6%	3%	8%	9.3µM*
Cc1cc(C)c(OCC(=O)NCC(c2ccco2)N2CCCCC2)c(C)c1 (stereo not drawn)	13µM*	0%	-8%	12µM*
Cc1nccc(-c2cccc(NC(=O)c3ccccc3Cl)c2)n1	?	1%	0%	-28%
Cc1ccc(S(=O)(=O)N2CCCCC2)cc1NC(=O)c1ccc2c(c1)OCO2	-8%	8%	0%[2.32 µM]	9%
COc1ccc(S(=O)(=O)N2Cc3ccccc3CC2C(=O)Nc2ccc(O)cc2)cc1OC (stereo not drawn)	?	2%	31%	3.7µM*
CC(C)C[C@@H](NC(=O)[C@H](Cc1ccccc1)NC(=O)c1cnccn1)B(O)O	0.067µM*	.	.	0.03µM*
CCn1c(=S)sc2nc(C)sc21	.	.	-8%	.
COc1cc(CC(=O)OCC(=O)c2c[nH]c3ccccc23)cc(OC)c1OC	4.1µM*	0%	4%	13µM*
CC(C)(C)n1nnnc1C(c1ccccc1F)N(Cc1ccco1)CC1CCCO1 (stereo not drawn)	13µM*	-6%	-5%	-18%
Cc1ccc(O)c(-c2cc(-c3ccccc3F)[nH]n2)c1	?	-19%	-1%	.
O=C(c1ccco1)N1CCN(c2ncnc3c2[nH]c2ccc(Br)cc23)CC1	9.3µM*	?	25%	?
CN(C1CCCCC1)S(=O)(=O)c1ccc2c(c1)c(=O)c(C(=O)NCCCN1CCCC1)cn2C	.	-8%	-4%	13µM*
CCn1c(-c2cccnc2)n[nH]c1=S	?	2%	-12%	19%
CN(C)C(=O)c1cccn1-c1ncc(C(F)(F)F)cc1Cl	207%	0%	-2%	-3%
COc1ccccc1CN1C[C@@H]2C[C@@H](C3=Cc4cccc(OC)c4OC3)N3CCC[C@@]23C1=O	4.7µM*	1%	-3%	15%
CN(C)CCCn1c2c(c(SCC(=O)Nc3ccc4c(c3)OCO4)nc1=O)CCC2	4%	6%	-14%	-5%
